HPGD inh: blocks human HPGD enzyme activity. P15428. purified HPGD, NADH fluorescence kinetic, PGE2 substrate. Potency, µM, for the others: top-dose activity change, negative = inhibition, most hits filed as inhibitors. 150,000 compounds, 4.3% hits; note: potency is the fitted concentration of half-maximal effect
Target sequence (P15428 whole entry, looked up): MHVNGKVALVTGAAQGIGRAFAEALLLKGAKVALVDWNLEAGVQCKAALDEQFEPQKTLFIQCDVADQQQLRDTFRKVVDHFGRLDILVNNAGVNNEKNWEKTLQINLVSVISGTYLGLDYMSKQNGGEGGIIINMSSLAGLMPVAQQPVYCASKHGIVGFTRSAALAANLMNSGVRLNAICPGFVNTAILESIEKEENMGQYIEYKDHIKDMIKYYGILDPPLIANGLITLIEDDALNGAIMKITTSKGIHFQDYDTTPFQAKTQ
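NADH formation kinetics: reaction with 30 uM PGE2 and 1 mM NAD+ (final), 20 nM enzyme, Tris-HCl pH 8 with Tween 20, after 15 min compound preincubation at room temperature. Fluorescence change, last versus first of five reads.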
IMPase inh: membrane-permeable compound that blocks inositol monophosphatase; P97697; CHO-M1 cells, IP1 accumulation, HTRF TR-FRET ratio; inhibition (IP1 accumulation), % at 46.1 µM; 120,000 tested, under 10 active; active = well fitted curve in the direction sought with a large enough effect in the signal ratio, not every such curve was filed as active; inconclusive = small, poorly fitted or top-dose-only effect, or a change in a side signal; inactive = no such curve, though single readings can be large or run the other way; the % refers to the signal ratio;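 note: cells stimulated with carbachol in lithium chloride buffer; plate controls were DMSO basal wells for no effect and reference inhibitor wells for full effect; higher means more IMPase inhibition seen as more IP1 and lower FRET ratio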
Target sequence (P97697 whole entry, looked up): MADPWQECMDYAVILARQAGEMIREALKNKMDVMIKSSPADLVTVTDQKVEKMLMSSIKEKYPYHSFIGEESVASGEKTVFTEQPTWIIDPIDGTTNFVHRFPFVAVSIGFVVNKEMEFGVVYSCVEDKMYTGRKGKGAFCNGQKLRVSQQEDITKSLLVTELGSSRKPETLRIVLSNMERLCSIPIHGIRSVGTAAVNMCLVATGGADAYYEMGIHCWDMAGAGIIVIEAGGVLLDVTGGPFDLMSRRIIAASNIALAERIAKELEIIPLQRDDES
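Carbachol-driven Gq signalling in CHO-M1 cells (2000/well) generates IP1. Compounds that block IMPase raise IP1 and so reduce the FRET signal from Eu-anti-IP1 and d2-IP1 after a 10 min room-temperature lysis.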
PNC assembly inh: perinucleolar compartment assembly inhibition. activity change (PNC), negative = inhibition, % at 10 µM. PC3M PTB-GFP, PNC prevalence imaging, 16 h; active compounds read low. AID 2417. 140,000 compounds, 3.1% hits;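 active = readout at or below -70, meaning at least 70% loss of cells showing the perinucleolar compartment, a nuclear body marking cancer cells; inconclusive = readout between -30 and a set limit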;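 note: plate controls were DMSO wells for no effect and camptothecin positive control wells for full effect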
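Read-out is percentage of cells bearing a perinucleolar compartment, from automated 20x imaging of fixed, Hoechst-stained PC3M PTB-GFP cells. Cells were seeded 4 h, then exposed 16 h to compound (23 nl of library stock) in duplicate plates.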
IMPase Li cell: cell-permeable IMPase inhibitors with lithium potentiation; CHO-M1 cells, IP1 TR-FRET (IP-One), carbachol + lithium; Potency, µM (series often up to 59.4 µM), inactives show at the highest dose activity, negative = IMPase inhibition, most hits filed as inhibitors; 210,000 compounds, 0.35% hits; AID 1457; active = well fitted inhibition curve with a large enough effect; inconclusive = small, poorly fitted or top-dose-only effect; inactive = no such curve, though single readings can be large or run the other way;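 note: IP1 builds up when IMPase is blocked and the TR-FRET signal falls; potency is the fitted concentration of half-maximal effect; plate controls were basal vehicle for no effect and high inhibitor control for full effect; nearly all actives have a fitted effect of over 50% in size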
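IP1 accumulation measured by competitive TR-FRET in lysed CHO-M1 cells after 30 min compound exposure at 37C, with a small lithium addition to potentiate weak responses. Hill-equation AC50 from ratio and donor-channel data.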
ALDH1A1 block: inhibitors of human aldehyde dehydrogenase 1A1; AID 1030; 220,000 compounds, 7.3% hits; P00352; Purified ALDH1A1, NADH fluorescence, propionaldehyde substrate; Potency, µM (highest dose often 75.3 µM), inactives show top-dose activity, negative = inhibition, actives largely listed as inhibitors;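 note: potency is the fitted concentration of half-maximal effect; plate controls were no enzyme wells and a reference inhibitor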
* = called active by the depositor; u = inconclusive; x = no result shown; [ ] = dose if it differs, or a comment. Sampled rows, rich in hits. Any-hit rate of the full collection: about 11%. Unless noted, calls come from the whole dose curve; as a rule, active = well fitted inhibition curve with a large enough effect (not every such curve was filed as active); inconclusive = small, poorly fitted or top-dose-only effect, or another doubt; inactive = no such curve, though single readings can be large or run the other way. Unless noted, % is set by controls: 0 for no effect and ±100 for the full control effect.

SMILES | HPGD inh | IMPase inh | PNC assembly inh | IMPase Li cell | ALDH1A1 block
COc1ccc(OC)c(C2=Nn3c(nnc3-c3cc(OC)c(OC)c(OC)c3)SC2)c1 | -28.1% | 17.7 | -4.3 | 15.5%[38.3 µM] | u
CCN(Cc1ccccc1)C(=O)c1ccc(CNS(=O)(=O)c2ccc(C)cc2)cc1 | u | x | u | -2.6% | 2µM*
C=CCN1C(=O)C2(/C(=C(\O)c3ccc4c(c3)OCCO4)C(=O)C(=O)N2CCCOC)c2ccccc21 (configuration not stated) | -18.1% | -20.8 | -96.4* | -24.4%[38.3 µM] | 2.82µM*
COc1ccc(OC)c2sc(N3CCCCC3)nc12 | 15.8µM* | 22.9 | -17.7 | 31.3%[38.3 µM] | u
CC1CCN(S(=O)(=O)c2cc([N+](=O)[O-])ccc2Cl)CC1 | x | x | x | 25.2% | 3.55µM*
CC(C)CC(c1nnnn1C1CCCC1)N1CCC(C(N)=O)CC1 (configuration not stated) | x | x | x | 14.9% | 22.4µM*
O=CNc1ncn[nH]1 | -7.3% | x | x | 13.6% | 4.5%[13.5 µM]
CC(=O)c1ccc(NS(=O)(=O)c2cccc(S(=O)(=O)c3ccc(Cl)cc3)c2)cc1 | x | 0.9 | x | x | x
N#Cc1cc2c(nc1SCC(N)=O)CCCCC2 | -14.1% | -7.6 | 23.2 | 4.9%[38.3 µM] | -13.7%
C[Si](C)(C)Cl | -6.5% | x | x | 7.5% | 22.4µM*
CC(=O)c1cnc2cc(-c3ccc(C)cc3)nn2c1C | u | -0.4 | -100.0* | -2.1% | u
COc1ccccc1CC(NC(C)=O)C(=O)NC1CCN(c2nnnn2-c2ccccc2)CC1 (configuration not stated) | -11.8% | -3.6 | -25.5 | 17.5%[38.3 µM] | 5.62µM*
CCOc1cc(/C=C2\CCC/C(=C\c3cc(Cl)c(O)c(OCC)c3)C2=O)cc(Cl)c1O | 15.8µM* | 9.8 | 27.8 | 19.1%[38.3 µM] | 2.51µM*
Cc1ccc(OCc2cn3cccnc3n2)cc1 | u | x | u | -9.2% | -8.3%
Cc1sc2ncnc(SCC(=O)N(C)C3CCS(=O)(=O)C3)c2c1C (configuration not stated) | x | x | x | 5.8% | -5.3%
CCOC(=O)c1cc(CC)sc1NC(=O)c1cc([N+](=O)[O-])ccc1N1CCOCC1 | -13.6% | 6.2 | -83.9* | -6.1%[38.3 µM] | u
CCCn1c2ccccc2c2nnc(SCC(=O)Nc3ncccn3)nc21 | -37.7% | 2.5 | u | 26.5%[38.3 µM] | 7.08µM*
COc1cc(NC(=S)NC(=O)c2ccc(C(C)(C)C)cc2)ccc1NC(=O)c1cccs1 | -8.8% | -3.7 | -115.1* | -0.5% | 11.9µM*
CCCSc1nnc(Sc2nnnn2-c2ccccc2)s1 | -28.3% | -3.4 | 9.4 | 32.9%[38.3 µM] | 11.2µM*
Cc1ccc(NC(=O)c2ccccc2NC(=O)CCC(=O)O)cc1 | -13.0% | x | u | -0.8% | -1.0%
CCOc1ccccc1NC(=O)C(NCC1(N2CCCCC2)CCCCC1)c1ccccc1 (configuration not stated) | x | x | x | 7.6% | u
O=C(NCCO[N+](=O)[O-])c1cccnc1 | -6.8% | -0.5 | x | 9.3% | -1.1%
COc1cccc(CS(=O)(=O)c2nnnn2CC(C)C)c1 | -1.7% | x | x | 15.0% | u
CC1=NOC2(C1)N(C)c1ccccc1C2(C)C (configuration not stated) | -5.7% | 4.1 | -15.1 | 3.6%[38.3 µM] | -0.8%
CCOc1cc(C(=O)Nc2ccc(C)cc2C)ccc1OCC(=O)N1CCCCC1 | -2.0% | 2.3 | -22.9 | -2.9% | 1.9%
SMILES | HPGD inh | IMPase inh | PNC assembly inh | IMPase Li cell | ALDH1A1 block
COC(=O)/C(Cc1cc(Br)c(OC)c(Br)c1O)=N/O | -8.8% | x | x | 14.7% | -6.6%
CCN(CCO)c1nc(SC)nc2c1sc1nc(-c3ccco3)c3c(c12)CCC3 | u | -0.5 | u | -7.1%[38.3 µM] | 2µM*
O=c1oc2ccccc2cc1-c1cn2cc(Cc3ccc(Br)cc3)sc2n1 | x | 3.4 | x | x | x
O=C(O)[C@H](CCc1ccccc1)N1C(=O)c2ccccc2C1=O | -7.0% | x | x | 0.4% | -9.7%[13.5 µM]
Cc1cccc(C2=N[C@@H](Cc3ccccc3)CO2)c1 | -13.5% | x | x | 2.5% | -10.6%[120 µM]
O=C1c2ccccc2C(=O)N1CSc1nnc(Nc2ccccc2F)s1 | -19.0% | u | 65.2 | 19.9% | 7.08µM*
Cc1ccc(S(=O)(=O)N/N=c2\oc3ccccc3cc2C(=O)Nc2cccc(C)c2)cc1 | -12.5% | x | 14.8 | -0.1% | 0.159µM*
c1ccc(Cn2nnnc2C(c2ccncc2)N2CCOCC2)cc1 (configuration not stated) | -5.5% | -3.5 | -13.1 | -6.5%[38.3 µM] | 5.7%
COc1ccc(S(=O)(=O)N2CCC(C(=O)N3CCc4ccccc4C3)CC2)cc1C | -2.9% | u | 33.4 | -0.7%[38.3 µM] | -1.5%
c1cc2c(cc1-c1csc(NNC3=NCCCCC3)n1)OCCO2 | x | x | x | 6.9% | 20µM*
COc1ccc2nc(NC(=O)c3cccc(OCc4c(C)noc4C)c3)sc2c1 | u | 8.7 | -90.6* | u | u
CCOC(=O)c1cc(NC(=O)CSCCO)ccc1Cl | -3.9% | 8.6 | 35.1 | -0.3%[38.3 µM] | 22.4µM*
O=S(=O)(c1ccc2nc(-c3ccccc3)[nH]c2c1)N1CCN(c2cccc(Cl)c2)CC1 | -5.2% | x | 1.7 | 2.7% | 9.6%
COC(=O)c1sccc1NC(=S)Nc1ccc(F)cc1F | x | x | x | 5.7% | -9.5%
O=C1COc2ccc(-c3csc(NCC4CCCO4)n3)cc2N1 (configuration not stated) | -13.8% | 6.7 | 13.1 | -4.7%[38.3 µM] | 5.8%
CC[C@@H](c1ccccc1)n1c(=O)n2n(c1=O)[C@H]1[C@H](O)[C@H]3O[C@@H]3/C(=N/OCC(C)C)[C@@H]1CC2 | x | x | x | x | 9.9%[13.5 µM]
CC(=O)N1N=C(c2ccc(C)o2)CC1c1cccc(F)c1 (configuration not stated) | x | x | x | 1.7% | 14.1µM*
O=C1CC(SCCO)C(=O)N1c1ccc(Oc2ccccc2)cc1 (configuration not stated) | -14.5% | -11.7 | u | 5.3% | 14.1µM*
COC(=O)c1sccc1NC(=O)CSc1ccccc1NC(=O)CNC(C)C | x | x | x | 10.4% | 3.55µM*
